Experimental data published in PubChem BioAssay (NCI).
This is part of a sample that, as a whole, favours compounds with a hit. Of some 83,000 tested, about 20% had one in any assay.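 Results are percent growth after 48 hours of single-concentration exposure. 100 means growth as in untreated cells, lower positive values show inhibition; negative values down to -100 show cell death.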 Activity calls are given as the source filed them. How the source made its calls: active means growth percent below 10; inactive means the rest.

How the values were obtained:
Assay in all cases: NCI-60 one-dose screen, 48 h (100 = growth as untreated, 0 = no growth, -100 = all killed)
Conditions in all cases: 10 µM unless noted
DU-145 prostate = tested on: DU-145 prostate
K-562 leukemia = tested on: K-562 leukemia
MALME-3M melanoma = tested on: MALME-3M melanoma
MDA-MB-231 breast = tested on: MDA-MB-231 breast
SF-268 CNS = tested on: SF-268 CNS
SF-295 CNS = tested on: SF-295 CNS
SF-539 CNS = tested on: SF-539 CNS
M14 melanoma = tested on: M14 melanoma
RXF 393 renal = tested on: RXF 393 renal

Measured: growth

CC1(/C=N/NC(N)=S)NC(=O)NC1=O (stereo not given)
inactive: DU-145 prostate 107% | K-562 leukemia 89.4% | MALME-3M melanoma 107% | MDA-MB-231 breast 99.2% | SF-268 CNS 102% | SF-295 CNS 108% | SF-539 CNS 110% | M14 melanoma 103%

CC(C)(C)CC(C)(C)Nc1c(-c2c(O)c3ccccc3oc2=O)nc2c(Cl)cc(C(F)(F)F)cn12
inactive: DU-145 prostate 114% | K-562 leukemia 94% | MDA-MB-231 breast 100% | RXF 393 renal 110% | SF-268 CNS 107% | SF-295 CNS 95.9% | SF-539 CNS 99.1% | M14 melanoma 92.2%

CCN(CCN(C)C)C(=O)CNCc1cc(C(N)=O)ccn1
inactive: DU-145 prostate 112% | K-562 leukemia 95.2% | MALME-3M melanoma 114% | MDA-MB-231 breast 97.6% | SF-268 CNS 108% | SF-295 CNS 104% | SF-539 CNS 105% | M14 melanoma 103%

Fc1ccc(NCc2cn(-c3ccccc3)nc2-c2ccc(OCc3ccccc3)cc2)cc1Cl
inactive: DU-145 prostate 107% | K-562 leukemia 89.8% | MDA-MB-231 breast 72.7% | RXF 393 renal 112% | SF-268 CNS 92.2% | SF-295 CNS 87% | SF-539 CNS 93.3% | M14 melanoma 88.1%

C=CC[n+]1c(/C=C/C=C2\N(C)c3ccccc3C2(C)C)sc2ccc(OC)cc21
inactive: DU-145 prostate 25.6% | K-562 leukemia 10.3% | MDA-MB-231 breast 26.1% | SF-268 CNS 32.7% | SF-539 CNS 25.7% | M14 melanoma 23%
active: MALME-3M melanoma 5.31% | SF-295 CNS -17.7%

CCOC(=O)C1=C(C)NC(=O)NC1c1cc(=O)oc2ccc(C)cc12 (stereo not given)
inactive: DU-145 prostate 104% | K-562 leukemia 103% | MALME-3M melanoma 99% | MDA-MB-231 breast 106% | SF-268 CNS 101% | SF-295 CNS 96.9% | SF-539 CNS 102% | M14 melanoma 102%

Cc1sc2c(c1C)c(=O)nc1c(-c3nc4ccccc4s3)n[nH]n12
inactive: DU-145 prostate 106% | K-562 leukemia 94% | MALME-3M melanoma 97.1% | MDA-MB-231 breast 87.6% | SF-268 CNS 96.1% | SF-295 CNS 92.3% | SF-539 CNS 96.5% | M14 melanoma 98.6%

Clc1nc(Cl)c2ncn(C/C=C\Cn3cnc4c(Cl)nc(Cl)nc43)c2n1
active: DU-145 prostate -98.4% | K-562 leukemia -24.8% | MALME-3M melanoma -72.7% | MDA-MB-231 breast -68.5% | SF-268 CNS -2.21% | SF-295 CNS -32.9% | SF-539 CNS -52.9% | M14 melanoma -32.9%

CC(C)[C@@H]1CC[C@]2(CO2)[C@@H]2C(=O)OCC(C(=O)O)=C[C@H]21
inactive: SF-295 CNS 22.2%
active: DU-145 prostate 7.04% | K-562 leukemia 7.2% | MALME-3M melanoma -3.58% | MDA-MB-231 breast 9.95% | SF-268 CNS 1.21% | SF-539 CNS 6.83% | M14 melanoma -48.5%

CC(C)n1c(NCCc2ccc(O)c(O)c2)nc2c1c(=O)n(C)c(=O)n2C
inactive: DU-145 prostate 102% | K-562 leukemia 97.1% | MALME-3M melanoma 97.9% | MDA-MB-231 breast 92.2% | SF-268 CNS 94.2% | SF-295 CNS 106% | SF-539 CNS 104% | M14 melanoma 98.8%

CCN(CC)CCCC(C)Nc1cc(-c2ccc(C(F)(F)F)cc2)c(C#N)c2nc3ccccc3n12 (stereo not given)
inactive: SF-268 CNS 14.6%
active: DU-145 prostate 7.4% | K-562 leukemia -46.1% | MDA-MB-231 breast -38% | RXF 393 renal -75.7% | SF-295 CNS -25.9% | SF-539 CNS -75.1% | M14 melanoma -69.6%

COc1cnc2c(c1)C(=O)c1c-2n(CCCN2CCOCC2)c(=O)c2cc(Cl)ccc12
inactive: DU-145 prostate 17.8% | K-562 leukemia 27.5% | MDA-MB-231 breast 64.1% | SF-268 CNS 29.1% | M14 melanoma 11.9%
active: RXF 393 renal 1.67% | SF-295 CNS 8.59% | SF-539 CNS 6.36%

CCc1nc2cc(/C=C/C(=O)NO)ccc2c(=O)n1CCc1ccc(F)cc1
active: DU-145 prostate -5.02% | K-562 leukemia 4.68% | MDA-MB-231 breast -6.12% | RXF 393 renal -29.5% | SF-268 CNS 9.29% | SF-539 CNS 4.06% | M14 melanoma 6.79%
inactive: SF-295 CNS 10.4%

O=C(NO)c1ccc(Cn2c(=O)n(CCc3ccccc3)c(=O)c3ccccc32)cc1
inactive: DU-145 prostate 30.5% | K-562 leukemia 35.4% | MDA-MB-231 breast 39% | RXF 393 renal 15.8% | SF-268 CNS 46.4% | SF-295 CNS 22.1% | SF-539 CNS 12.1% | M14 melanoma 22.2%

CCN(CC)CCNc1ccc(N=Nc2cnc3ccccc3c2)c2ccccc12
active: DU-145 prostate -85.1% | MALME-3M melanoma -56.5% | MDA-MB-231 breast -87.6% | SF-268 CNS -77.7% | SF-295 CNS -53.9% | SF-539 CNS -97.4% | M14 melanoma -67.3%

CCCC(=O)OCC1OC(n2cnc3c(=S)nc(N)[nH]c32)C(OC(=O)CCC)C1OC(=O)CCC (stereo not given)
inactive: DU-145 prostate 27.3% | MALME-3M melanoma 29.9% | MDA-MB-231 breast 38.9% | SF-268 CNS 38.8% | SF-295 CNS 19.8% | SF-539 CNS 26.7% | M14 melanoma 13.9%

CC(=Nc1ccccc1)C1=C(O)C(Cc2ccc(O)cc2)NC1=O (stereo not given)
inactive: MALME-3M melanoma 58.6% | MDA-MB-231 breast 11.3% | SF-268 CNS 11.5%
active: DU-145 prostate -28.6% | SF-295 CNS -41.1% | SF-539 CNS -33.7% | M14 melanoma 0.122%

O=C(NO)c1ccc(Cn2c(=O)n(-c3ccccc3F)c(=O)c3ccccc32)cc1
inactive: MDA-MB-231 breast 21.3%
active: DU-145 prostate 6.2% | K-562 leukemia 1.13% | RXF 393 renal -44.8% | SF-268 CNS 1.99% | SF-295 CNS -44.3% | SF-539 CNS -12.8% | M14 melanoma -22.6%

OCCNC(=S)Nc1ccc(-c2nc(N3C[C@H]4CC[C@@H](C3)O4)c3cccn3n2)cc1
inactive: K-562 leukemia 19.1%
active: DU-145 prostate 8.77% | MDA-MB-231 breast 4.21% | RXF 393 renal -31.4% | SF-268 CNS 9.25% | SF-295 CNS -34.3% | SF-539 CNS -12.2% | M14 melanoma 5.27%

COc1cnc2c(c1)C(=O)c1c-2n(CCCNC2=NCCS2)c(=O)c2cc(Cl)ccc12
inactive: RXF 393 renal 39%
active: DU-145 prostate -76.7% | K-562 leukemia -58.3% | MDA-MB-231 breast -70.7% | SF-268 CNS -49.4% | SF-295 CNS -93.5% | SF-539 CNS -84.4% | M14 melanoma -70.3%

C=C1C(=O)O[C@H]2[C@H]1CC/C(C=Nc1c(N)cc(C(F)(F)F)cc1C(F)(F)F)=C\CC[C@@]1(C)O[C@@H]21
inactive: SF-295 CNS 49.7%
active: DU-145 prostate 5.82% | K-562 leukemia -4.88% | MDA-MB-231 breast -49.5% | RXF 393 renal -81.6% | SF-268 CNS 1.5% | SF-539 CNS -84.5% | M14 melanoma -61.2%

CCc1ccc(C2=C(O)C(=O)C(c3ccc(CC)cc3)=C(O)C2=O)cc1
active: MALME-3M melanoma -15.1% | MDA-MB-231 breast -0.828% | SF-268 CNS 0.61% | SF-295 CNS -27.2% | SF-539 CNS -71.8% | M14 melanoma 4.98%
inactive: DU-145 prostate 13.8%

CCCC(=O)OCC1OC(n2cnc3c(=S)nc[nH]c32)C(OC(=O)CCC)C1OC(=O)CCC (stereo not given)
inactive: DU-145 prostate 42.1% | MALME-3M melanoma 51.8% | MDA-MB-231 breast 45.2% | SF-268 CNS 52.5% | SF-295 CNS 36.8% | SF-539 CNS 22.1% | M14 melanoma 13%

COc1cc(C(=O)NNC(=O)c2ccc(NC(=O)CCl)cc2)cc(OC)c1OC
inactive: DU-145 prostate 91% | K-562 leukemia 53.7% | MDA-MB-231 breast 51.1% | RXF 393 renal 92.9% | SF-268 CNS 76.8% | SF-295 CNS 93.7% | SF-539 CNS 91.5% | M14 melanoma 82.6%

CCNCCNc1cc(-c2ccc(Cl)c(Cl)c2)c(C#N)c2nc3ccccc3n12
active: DU-145 prostate -93.7% | K-562 leukemia -65.3% | MDA-MB-231 breast -77.5% | RXF 393 renal -91% | SF-268 CNS -79.6% | SF-295 CNS -92.3% | SF-539 CNS -87.5% | M14 melanoma -73.8%

CCOC(=O)Sc1ncnc2nc[nH]c12
inactive: DU-145 prostate 38% | MALME-3M melanoma 59.2% | MDA-MB-231 breast 45.7% | SF-268 CNS 65.8% | SF-295 CNS 36.8% | SF-539 CNS 36.7% | M14 melanoma 13.7%

C=C1[C@@H](O)C[C@H]2C(C)(C)C[C@H](Cl)C[C@]2(C)[C@H]1C[C@H](O)[C@H]1CC(=O)NC1=O
active: DU-145 prostate -29.1% | K-562 leukemia 1.91% | MDA-MB-231 breast -31% | RXF 393 renal -63.2% | SF-268 CNS -20.8% | SF-295 CNS -29.2% | SF-539 CNS -35.4% | M14 melanoma -75.5%

Nc1nc(N)c2cc(CNc3ccc(C(=O)NC(CC(=O)O)C(=O)O)cc3)ccc2n1 (stereo not given)
inactive: DU-145 prostate 26.7% | MALME-3M melanoma 81.3% | MDA-MB-231 breast 95.8% | SF-268 CNS 29.7% | SF-295 CNS 28.5% | SF-539 CNS 15.6% | M14 melanoma 16.7%

O=C1/C(=C\c2cccc(OCCCCCOc3ccc(Cl)cc3)c2)N=C2SCCCN12
inactive: DU-145 prostate 84% | K-562 leukemia 41.7% | MDA-MB-231 breast 54.2% | RXF 393 renal 71.2% | SF-268 CNS 81.3% | SF-295 CNS 43% | SF-539 CNS 77.4% | M14 melanoma 44.5%
